Bioassay records deposited in PubChem by National Center for Advancing Translational Sciences (NCATS).
Most compounds without a hit are left out; they make up all but 19% or so of the library.
IL1B secr inh – inhibitors of inflammasome signaling (IL-1 beta secretion). THP-1 LPS/ATP IL-1B secretion, AlphaLISA, 16 h; active compounds read low. activity change, % at 57.5 µM. actives 4.7% (n = 360,000). AID 743279; in the data active = activity change below about -50%; inconclusive = mostly about -30% to -49%
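THP-1 cells pretreated 1 hr with compounds (up to 57.5 uM final), then stimulated with LPS (250 ng/mL final) plus ATP (1.25 mM final); secreted IL-1B measured by AlphaLISA after 16 hr, decreased signal indicating inhibition.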
TDP1 cell CPT – growth inhibition of DT40 Tdp1-/-;hTDP1 cells with camptothecin (screen for TDP1 inhibitors); chicken DT40 Tdp1-/-;hTDP1 cells + 20 nM CPT, ATP luminescence, 48 h; Potency, µM (doses to about 46.2 µM), for inactives: top-dose activity change, negative = growth inhibition, actives largely listed as inhibitors; actives 12% (n = 420,000); AID 686979; also: potency is read from the fitted curve at half-maximal effect; nearly all actives have a fitted effect of over 55% in size
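Chicken DT40 Tdp1-/- cells stably complemented with human TDP1 were seeded at 400 cells/well in medium containing 20 nM camptothecin, exposed to pin-transferred compounds, and grown at 37 °C for at least 48 hr. Viability was read as ATP luminescence.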
HT1080 IDH1KD tx – HT-1080 IDH1 knockdown cell toxicity (counter line) | HT-1080 IDH1 knockdown viability, ATP luminescence, 48 h | Potency, µM (series often up to 46.1 µM), for the others: top-dose activity, negative = toxicity, usual class: cytotoxic | actives 2% (n = 360,000);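 also: potency is read from the fitted curve at half-maximal effect; 0% = DMSO wells and -100% = cell-free medium wells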
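Luminescent ATP read-out (CellTiter-Glo, 10 min at room temperature) after 48 h compound exposure at 37 °C gave viability of IDH1-knockdown HT-1080 cells. Activity was normalised to DMSO and cell-free wells, then fitted as concentration-response curves.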
HT1080NT lethal – kills 2HG-producing HT-1080-NT fibrosarcoma cells; HT-1080-NT fibrosarcoma viability, CellTiter-Glo ATP luminescence, 48 h; Potency, µM (doses to about 46.1 µM), for inactives: top-dose activity, negative = less viability, actives largely listed as cytotoxic; actives 1.6% (n = 360,000); AID 686970;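 also: NT is the 2HG producing partner of a matched IDH1 knockdown line; potency is read from the fitted curve at half-maximal effect; 0% = DMSO-treated cells and -100% = media-only wells without cells; nearly all actives have a fitted effect of over 55% in size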
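A 48-hour cytotoxicity screen used HT-1080-NT cells plated 2 hours before compound delivery. ATP-based CellTiter-Glo luminescence measured viability, normalized to DMSO and no-cell controls.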
TDP1 cell noCPT – qHTS for Inhibitors of human tyrosyl-DNA phosphodiesterase 1 (TDP1): qHTS in cells in absence of CPT | DT40 Tdp1-/- hTDP1 cells, no CPT, ATP luminescence, 48 h | Potency, µM (top dose mostly 46.2 µM), inactives show top-dose activity change, negative = growth inhibition, usual class: inhibitors | actives 15% (n = 420,000); also: potency is read from the fitted curve at half-maximal effect; nearly all actives have a fitted effect of over 55% in size
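Luminescent ATP content (CellTiter-Glo) served as the growth readout. Knockout chicken DT40 cells expressing human TDP1 were exposed to compounds without camptothecin for a minimum 48 hr at 37 °C.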
* = called active by the depositor; i = inactive; ? = inconclusive; · = not tested or not shown; [ ] = dose if it differs, or a comment. Unless noted, calls follow the shape of the dose curve; as a rule, active = well fitted curve in the direction sought with a large enough effect; inconclusive = small, poorly fitted or top-dose-only effect, or another doubt; inactive = no such curve, though single readings can be large; an effect the other way counts as inactive or inconclusive. Unless noted, % is scaled to controls: 0 for no effect and ±100 for the full control effect.

SMILES	IL1B secr inh	TDP1 cell CPT	HT1080 IDH1KD tx	HT1080NT lethal	TDP1 cell noCPT
CCC(C)(C)NC(=O)CN(Cc1ccc(F)cc1)C(=O)CCC(=O)Nc1ccccn1	-12	-4%	-3%	-6%	-18%
O=C(NCCc1ccccc1)[C@@H]1CC=C[C@@H]2CCN(C3CC3)C(=O)[C@@H]21	·	-7%	·	·	4%
Oc1ccc(/C=C/c2nc(-c3ccccc3O)n(-c3ccccc3)n2)cc1	-66*	?	?	?	?
CCN1C(=O)N(c2cccc3ccccc23)C(C)=CC1(C)C	6	?	4%	3%	23µM*
Cc1cc(C(=O)Nc2cccc(-c3nc(CNC(=O)c4ccc[n+]([O-])c4)c(C)o3)c2)c(C)o1	·	-8%[9.04 µM]	·	·	?
COc1ccc(/C=N\NC(=O)c2ccccc2F)cc1COc1ccc(F)cc1F	66	2.6µM*	2.3µM*	2.3µM*	2.6µM*
O=C(O)c1cc2[nH]c3c(c2cc1Cl)CCCC3	-4	10%	-1%	-3%	7%
CC(=O)NC1CCCC1C#N (stereo not drawn)	·	-3%	·	·	-6%
CCOc1c(OC(C)=O)ccc(/C=C/c2ccc3cccc(OC)c3n2)c1[N+](=O)[O-]	5	?	-25%	-19%	16µM*
COCCN=c1scc(-c2ccco2)n1/N=C/c1ccc(O)c(O)c1O	33	?	-14%	-8%	?
CCOC(=O)c1sc(NC(=O)C2CC(=O)N(c3ccccc3OC)C2)nc1C (stereo not drawn)	-10	-19%	5%	-2%	5%
Cc1ccc2c(=O)n3c(nc2c1)C(Cc1ccc(O)cc1)NC(=O)c1cccnc1-3 (stereo not drawn)	11	-5%	-2%	-1%	?
CS(=O)(=O)c1ccc(C(=O)Nc2ccc(S(=O)(=O)N3CCCCC3)cc2)cc1	3	?	-13%	1%	?
C(=C\c1ccccc1)/CN1CCN(C(c2cccc3ccccc23)c2nnnn2Cc2ccccc2)CC1 (stereo not drawn)	?	16µM*	?	?	16µM*
O=C(c1cc2ccccc2o1)N1CCN(Cc2nc3ccccc3s2)CC1	16	-6%	-4%	2%	?
COC(=O)CNC(c1ccccc1Cl)c1cc(Br)ccc1NS(=O)(=O)c1ccc(C)cc1 (stereo not drawn)	10	?	-27%	-22%	16µM*
Cc1cc(=O)cc(C)n1-c1ccccc1Br	-8	-12%	-1%	-10%	0%
COc1ccccc1C1OC2=C(Nc3ccc([N+](=O)[O-])cc3N2)C1=O (stereo not drawn)	-6	13µM*	-11%	-1%	13µM*
CC1(C)Cc2c(C#N)c(N3CCOCC3)nc(Cc3ccccc3)c2CO1	-15	?	-1%	-3%	21µM*
Cc1ccc(S(=O)(=O)N(C)CC(=O)N2CC(C)OC(C)C2)cc1 (stereo not drawn)	23	-11%	19%	16%	10%
COc1ccc2oc(C(=O)N3CCN(S(=O)(=O)c4cccc([N+](=O)[O-])c4)CC3)c(C)c2c1	-3	16µM*	-1%	-6%	15µM*
CC(C)c1c(C(=O)NCc2ccccn2)cnn1-c1nccc(-c2ccccc2F)n1	·	?	·	·	-25%
CN(CC(=O)Nc1ccc(Cl)c(C(F)(F)F)c1)C(=O)c1cccs1	?	?	-3%	-14%	16µM*
COc1ccc(NC(=O)c2ccco2)cc1NC(=O)c1ccc(OC(C)C)cc1	·	?	·	·	21µM*
C=CCn1c(SCCC(=O)O)nc2c1c(=O)n(C)c(=O)n2C	5	-15%	-11%	1%	-15%
COc1ccc(-c2ccccc2)c2oc(-c3ccco3)cc(=O)c12	16	-17%	14%	19%	?
Cc1ccc(NC(=O)N2CCCC2C(=O)NCCc2ccccc2)cc1 (stereo not drawn)	28	6%	5%	7%	1%
